Values without a mark were called inactive. Results filed as inconclusive are left out. The source made the active and inactive calls.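 How the source made its calls, unless noted: active means inhibition over a set limit, the all-compound mean plus 3 SD, in both replicate runs; inconclusive means over that limit in just one replicate run; inactive means at or under that limit in both runs.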 Non-standard residues stand in square brackets, D forms with d. Residues, ends and D or L forms follow the SMILES beside them. ξ: configuration not given here. *: point of attachment. Cbz = O=C(OCc1ccccc1)*; ξV = CC(C)C(N)C(=O)O; OtBu = CC(C)(C)O*
Experiment: viability of PTEN-null HCT116 cells – cell-based, HCT116 clonal line, CellTiter-Glo, pilot screen (AID 824;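 active means viability at or below 27.92% in each of two runs, the all-compound median minus 4 SD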;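 further: 0% = 20 µM Hyamine control and 100% = vehicle cell control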)
Conditions: HCT116 PTEN-deleted viability, 60 h, at 10 µM, active compounds read low

Question: Which viability does the source give for `Cc1nnc(NC(=O)CSc2nnc(Cc3cccn3C)n2-c2cccc(C(F)(F)F)c2)s1` here?
Answer: Its viability is 94%.

Question: For `O=S(=O)(c1cccs1)n1nnc2ccccc21`, which viability is on record?
Answer: Its viability is 105%.

Question: For `CC(C)N(CCCNC(=O)CC1Oc2ccccc2NC1=O)Cc1ccccc1` (stereo not given), which viability is on record?
Answer: The viability was 97.7%.

Question: With `O=C(Nc1ccccc1C(=O)NC(Cc1c[nH]c2ccccc12)C(=O)O)c1ccco1` (stereo not given) as the compound, how does the viability read?
Answer: Its viability is 97.1%.

Question: With `COCCCN(C(=O)Nc1ccc(C)c(C)c1)C(C)c1ccccn1` (stereo not given) as the compound, how does the viability read?
Answer: The viability was 89.8%.

Question: For `O=C(Cn1c(=O)sc2ccccc21)Nc1ccccc1C(=O)O`, which viability is on record?
Answer: Its viability is 96.7%.

Question: Which viability does the source give for `CCCCNc1cc(=O)n(C)c(=O)[nH]1` here?
Answer: Its viability is 96.5%.

Question: Which viability does the source give for `C=CCc1cc(/C=N/n2cnnc2)cc(OCC)c1O` here?
Answer: Its viability is 94.7%.

Question: Which viability does the source give for `O=C(c1cnc2n(c1=O)CCS2)N1CCN(C(c2ccccc2)c2ccc(Cl)cc2)CC1` (stereo not given) here?
Answer: The viability was 63.7%.

Question: Which viability does the source give for `COc1cccc(-c2nnc3n2N=C(C(C)(C)C)CS3)c1` here?
Answer: Its viability is 5.52% (active).

Question: With `CC1=C(C(N)=O)C(c2ccccn2)n2nc(SCc3ccccc3Cl)nc2N1` (stereo not given) as the compound, how does the viability read?
Answer: The viability was 83.3%.

Question: Which viability does the source give for `Cc1nnc(SCC(=O)N2CCOCC2)n1C` here?
Answer: Its viability is 101%.

Question: Which viability does the source give for `CCc1nnc(NC(=O)CCC(=O)O)s1` here?
Answer: Its viability is 96.3%.

Question: Which viability does the source give for `O=C(Nc1cccc(F)c1)c1ccc(S(=O)(=O)N2CCOCC2)cc1` here?
Answer: The viability was 99.6%.

Question: Which viability does the source give for `O=C(NCc1ccc2c(c1)OCO2)C1CC(=O)N(CCc2ccccc2)C1` (stereo not given) here?
Answer: The viability was 95.7%.

Question: With `COc1cc(OC)c(NC(=O)c2ccc(Br)o2)cc1Cl` as the compound, how does the viability read?
Answer: Its viability is 70.6%.

Question: For `CCOc1ccc2nc(N3CCC(C(=O)Nc4nnc(CC)s4)CC3)sc2c1`, which viability is on record?
Answer: Its viability is 95.1%.

Question: With `CC(C)C(NC(=O)OCc1ccccc1)C(=O)NCC(=O)OC(C)(C)C` (stereo not given) (Cbz-[ξV]-Gly-OtBu) as the compound, how does the viability read?
Answer: Its viability is 95.2%.

Question: With `Cc1cc(Nc2ccc(F)cc2)n2nc(C)nc2n1` as the compound, how does the viability read?
Answer: Its viability is 97.2%.

Question: For `CCOc1ccc(NC(=O)CSc2nnc(Cn3c(=O)sc4ccccc43)n2C)cc1`, which viability is on record?
Answer: The viability was 103%.

Question: For `Cn1c(=O)cc(N2CCc3ccccc32)[nH]c1=O`, which viability is on record?
Answer: Its viability is 98.1%.

Question: Which viability does the source give for `CC1(C)CC(=O)c2sc(NC(=O)C3CC3)nc2C1` here?
Answer: The viability was 106%.

Question: With `CCN(CC)CCN1C(=O)C2C3c4ccccc4C(c4ccccc43)C2C1=O` (stereo not given) as the compound, how does the viability read?
Answer: The viability was 95.4%.

Question: For `CCCN1CCN(C(=O)C2CCN(S(=O)(=O)c3ccc4c(c3)oc(=O)n4C)CC2)CC1`, which viability is on record?
Answer: Its viability is 98.5%.

Question: For `C=CCn1c(SCC(=C)C)nc2c1c(=O)[nH]c(=O)n2C`, which viability is on record?
Answer: The viability was 97%.

Question: With `CCC(C)NC(=O)c1ccc(CS(=O)(=O)c2ccc(OC)cc2)o1` (stereo not given) as the compound, how does the viability read?
Answer: Its viability is 93.2%.

Question: With `CC(=O)C(C)Oc1ccc2c3c(c(=O)oc2c1)CCCC3` (stereo not given) as the compound, how does the viability read?
Answer: The viability was 91.1%.

Question: For `C=CCOC(=O)c1[nH]c2c(c1C)C(=O)CC(c1cc(OC)c(OC)c(OC)c1)C2` (stereo not given), which viability is on record?
Answer: Its viability is 66.7%.

Question: Which viability does the source give for `CCOc1nonc1C(=N)/C(C(C)=O)=C(\C)O` here?
Answer: Its viability is 98%.

Question: With `Cc1ccc(Nc2nc(C3CC3)cs2)cc1` as the compound, how does the viability read?
Answer: The viability was 90.5%.

Question: For `Cc1ccccc1CN1CCNC(=O)C1CC(=O)O` (stereo not given), which viability is on record?
Answer: The viability was 96.2%.

Question: With `CCN1CCN(CCNC(=O)c2ccc(CS(=O)(=O)c3c(Cl)cccc3Cl)o2)CC1` as the compound, how does the viability read?
Answer: Its viability is 103%.

Question: For `COc1ccc(C(=O)N(Cc2nc(-c3ccc(C)cc3)no2)C(C)C)cc1OC`, which viability is on record?
Answer: Its viability is 79.3%.

Question: With `COc1cc2c(cc1OC)C1=C(C#N)CC/C(=N\S(=O)(=O)c3ccccc3)N1CC2` as the compound, how does the viability read?
Answer: Its viability is 87.8%.

Question: Which viability does the source give for `Nc1nc2n(n1)C(c1ccco1)CC(c1ccc(F)cc1)N2` (stereo not given) here?
Answer: The viability was 101%.

Question: For `C=CCN(c1ccccc1)S(=O)(=O)c1ccc2c(c1)oc(=O)n2C`, which viability is on record?
Answer: The viability was 87.6%.

Question: With `C#CCn1c(=NC(=O)c2cccs2)sc2cccc(OC)c21` as the compound, how does the viability read?
Answer: Its viability is 73.9%.

Question: For `CC(=O)N1CCN(c2ccc(NCc3ccc(F)cc3)cc2)CC1`, which viability is on record?
Answer: Its viability is 83.1%.

Question: With `CCn1c(SCC(=O)N2CCCC2)nc2c(c1=O)SC(C)C2` (stereo not given) as the compound, how does the viability read?
Answer: The viability was 95.6%.

Question: With `CC(C)(CC(=O)O)Cc1nc(-c2ccc(Cl)cc2)no1` as the compound, how does the viability read?
Answer: Its viability is 93.2%.

Experiment: RAM pathway blockade in budding yeast – dse1pr::URA3 reporter, 5-FOA selection, pilot screen (AID 869);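 further: 0% = DMSO wells with no growth and 100% = 10 µM 1-NA-PP1 with full growth; RAM network block rescues cells from 5-FOA so hits raise OD615 growth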
Conditions: S. cerevisiae dse1pr::URA3 5-FOA growth, OD615, 2 d; at 10 µM; active compounds read high; strain carries analog-sensitive mutant Cbk1 kinase

Question: For `Cc1nnc(NC(=O)CSc2nnc(Cc3cccn3C)n2-c2cccc(C(F)(F)F)c2)s1`, which inhibition is on record?
Answer: The inhibition was 0.075%.

Question: For `O=S(=O)(c1cccs1)n1nnc2ccccc21`, which inhibition is on record?
Answer: Its inhibition is 1.33%.

Question: Which inhibition does the source give for `CC(C)N(CCCNC(=O)CC1Oc2ccccc2NC1=O)Cc1ccccc1` (stereo not given) here?
Answer: Its inhibition is 0.47%.

Question: For `O=C(Nc1ccccc1C(=O)NC(Cc1c[nH]c2ccccc12)C(=O)O)c1ccco1` (stereo not given), which inhibition is on record?
Answer: The inhibition was 0.95%.

Question: For `COCCCN(C(=O)Nc1ccc(C)c(C)c1)C(C)c1ccccn1` (stereo not given), which inhibition is on record?
Answer: Its inhibition is 2.15%.

Question: For `O=C(Cn1c(=O)sc2ccccc21)Nc1ccccc1C(=O)O`, which inhibition is on record?
Answer: Its inhibition is 3.53%.

Question: For `CCCCNc1cc(=O)n(C)c(=O)[nH]1`, which inhibition is on record?
Answer: The inhibition was 1.55%.

Question: Which inhibition does the source give for `C=CCc1cc(/C=N/n2cnnc2)cc(OCC)c1O` here?
Answer: The inhibition was 0.925%.

Question: With `O=C(c1cnc2n(c1=O)CCS2)N1CCN(C(c2ccccc2)c2ccc(Cl)cc2)CC1` (stereo not given) as the compound, how does the inhibition read?
Answer: The inhibition was 1.31%.

Question: Which inhibition does the source give for `COc1cccc(-c2nnc3n2N=C(C(C)(C)C)CS3)c1` here?
Answer: The inhibition was 0.79%.

Question: Which inhibition does the source give for `CC1=C(C(N)=O)C(c2ccccn2)n2nc(SCc3ccccc3Cl)nc2N1` (stereo not given) here?
Answer: Its inhibition is 1.04%.

Question: With `Cc1nnc(SCC(=O)N2CCOCC2)n1C` as the compound, how does the inhibition read?
Answer: Its inhibition is 2.25%.

Question: With `CCc1nnc(NC(=O)CCC(=O)O)s1` as the compound, how does the inhibition read?
Answer: The inhibition was 0.815%.

Question: Which inhibition does the source give for `O=C(Nc1cccc(F)c1)c1ccc(S(=O)(=O)N2CCOCC2)cc1` here?
Answer: The inhibition was 1.13%.

Question: Which inhibition does the source give for `O=C(NCc1ccc2c(c1)OCO2)C1CC(=O)N(CCc2ccccc2)C1` (stereo not given) here?
Answer: Its inhibition is 2.38%.

Question: Which inhibition does the source give for `COc1cc(OC)c(NC(=O)c2ccc(Br)o2)cc1Cl` here?
Answer: The inhibition was 1.47%.

Question: Which inhibition does the source give for `CCOc1ccc2nc(N3CCC(C(=O)Nc4nnc(CC)s4)CC3)sc2c1` here?
Answer: The inhibition was 2.67%.

Question: With `CC(C)C(NC(=O)OCc1ccccc1)C(=O)NCC(=O)OC(C)(C)C` (stereo not given) (Cbz-[ξV]-Gly-OtBu) as the compound, how does the inhibition read?
Answer: Its inhibition is 1.82%.

Question: For `Cc1cc(Nc2ccc(F)cc2)n2nc(C)nc2n1`, which inhibition is on record?
Answer: Its inhibition is -0.875%.

Question: Which inhibition does the source give for `CCOc1ccc(NC(=O)CSc2nnc(Cn3c(=O)sc4ccccc43)n2C)cc1` here?
Answer: Its inhibition is 0.83%.

Question: For `Cn1c(=O)cc(N2CCc3ccccc32)[nH]c1=O`, which inhibition is on record?
Answer: The inhibition was 1.23%.

Question: For `CC1(C)CC(=O)c2sc(NC(=O)C3CC3)nc2C1`, which inhibition is on record?
Answer: The inhibition was 1.47%.

Question: With `CCN(CC)CCN1C(=O)C2C3c4ccccc4C(c4ccccc43)C2C1=O` (stereo not given) as the compound, how does the inhibition read?
Answer: The inhibition was 0.035%.

Question: For `CCCN1CCN(C(=O)C2CCN(S(=O)(=O)c3ccc4c(c3)oc(=O)n4C)CC2)CC1`, which inhibition is on record?
Answer: Its inhibition is 3.06%.

Question: With `C=CCn1c(SCC(=C)C)nc2c1c(=O)[nH]c(=O)n2C` as the compound, how does the inhibition read?
Answer: The inhibition was -0.415%.

Question: For `CCC(C)NC(=O)c1ccc(CS(=O)(=O)c2ccc(OC)cc2)o1` (stereo not given), which inhibition is on record?
Answer: Its inhibition is 0.73%.

Question: Which inhibition does the source give for `CC(=O)C(C)Oc1ccc2c3c(c(=O)oc2c1)CCCC3` (stereo not given) here?
Answer: Its inhibition is 2.3%.

Question: With `C=CCOC(=O)c1[nH]c2c(c1C)C(=O)CC(c1cc(OC)c(OC)c(OC)c1)C2` (stereo not given) as the compound, how does the inhibition read?
Answer: The inhibition was 3.67%.

Question: With `CCOc1nonc1C(=N)/C(C(C)=O)=C(\C)O` as the compound, how does the inhibition read?
Answer: Its inhibition is 1.42%.

Question: Which inhibition does the source give for `Cc1ccc(Nc2nc(C3CC3)cs2)cc1` here?
Answer: Its inhibition is 1.38%.

Question: Which inhibition does the source give for `Cc1ccccc1CN1CCNC(=O)C1CC(=O)O` (stereo not given) here?
Answer: The inhibition was 2.04%.

Question: Which inhibition does the source give for `CCN1CCN(CCNC(=O)c2ccc(CS(=O)(=O)c3c(Cl)cccc3Cl)o2)CC1` here?
Answer: The inhibition was 2.98%.

Question: Which inhibition does the source give for `COc1ccc(C(=O)N(Cc2nc(-c3ccc(C)cc3)no2)C(C)C)cc1OC` here?
Answer: The inhibition was 3.8%.

Question: Which inhibition does the source give for `COc1cc2c(cc1OC)C1=C(C#N)CC/C(=N\S(=O)(=O)c3ccccc3)N1CC2` here?
Answer: Its inhibition is 1.25%.

Question: Which inhibition does the source give for `Nc1nc2n(n1)C(c1ccco1)CC(c1ccc(F)cc1)N2` (stereo not given) here?
Answer: The inhibition was 0.45%.

Question: For `C=CCN(c1ccccc1)S(=O)(=O)c1ccc2c(c1)oc(=O)n2C`, which inhibition is on record?
Answer: Its inhibition is 2.14%.

Question: With `C#CCn1c(=NC(=O)c2cccs2)sc2cccc(OC)c21` as the compound, how does the inhibition read?
Answer: Its inhibition is 3.34%.

Question: For `CC(=O)N1CCN(c2ccc(NCc3ccc(F)cc3)cc2)CC1`, which inhibition is on record?
Answer: The inhibition was 2.81%.

Question: Which inhibition does the source give for `CCn1c(SCC(=O)N2CCCC2)nc2c(c1=O)SC(C)C2` (stereo not given) here?
Answer: Its inhibition is 1.73%.

Question: Which inhibition does the source give for `CC(C)(CC(=O)O)Cc1nc(-c2ccc(Cl)cc2)no1` here?
Answer: The inhibition was 0.855%.
